# Assays:
# Conditions in all cases: concentration: 1 μM, replicates: in singlicate; n = 1
# [1] = system: T1, IKK-alpha
# T1 construct: gene CHUK
# [2] = system: T2, IKK-beta
# T2 construct: gene IKBKB
# [3] = system: T3, IKK-epsilon
# T3 construct: gene IKBKE
# [4] = system: INSRR
# [5] = system: INSR
# [6] = system: IRAK1
# [7] = system: IRAK3
# [8] = system: IRAK4
# [9] = system: ITK
# [10] = system: JAK1(JH1domain-catalytic)
# [11] = system: JAK1(JH2domain-pseudokinase)
# [12] = system: JAK2(JH1domain-catalytic)
# [13] = system: JAK3(JH1domain-catalytic)
# [14] = system: T4, JNK1
# T4 construct: gene MAPK8
# [15] = system: T5, JNK2
# T5 construct: gene MAPK9
# [16] = system: T6, JNK3
# T6 construct: gene MAPK10
# [17] = system: KIT-autoinhibited
# [18] = system: KIT
# [19] = system: LATS1
# [20] = system: LATS2
# 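Further: KINOMEscan kinase panel screen.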
SMILES,%Inh [1] [%],%Inh [2] [%],%Inh [3] [%],%Inh [4] [%],%Inh [5] [%],%Inh [6] [%],%Inh [7] [%],%Inh [8] [%],%Inh [9] [%],%Inh [10] [%],%Inh [11] [%],%Inh [12] [%],%Inh [13] [%],%Inh [14] [%],%Inh [15] [%],%Inh [16] [%],%Inh [17] [%],%Inh [18] [%],%Inh [19] [%],%Inh [20] [%]
N#CC1(c2cccc(C(=O)Nc3cccc(Oc4ccc5nc(NC(=O)C6CC6)sc5n4)c3)c2)CC1,0,0,0,0,0,0,0,0,0,8,15,0,0,0,0,0,76,99.9,0,0
Cc1nn2c(=O)cc(N3CCO[C@H](C)C3)nc2n1Cc1cccc(Cl)c1Cl [GSK2373693],36,81,0,0,4,78,0,25,15,9,0,22,0,16,9,7,0,51,0,0
CCn1c(-c2nonc2N)nc2c(-c3ccccc3)ncc(OCCCN)c21.O=C(O)C(F)(F)F.O=C(O)C(F)(F)F [GSK260205],32,16,3,0,0,29,0,21,14,11,71,3,0,26,85,85,0,41,100,93.8
CCOc1nccc(-c2c(-c3ccc(F)cc3)ncn2C2CCNCC2)n1 [SB-249175],0,0,6,4,10,45,11,6,0,29,0,26,26,58,89,90.2,8,17,0,29
CN(C)CCOc1ccc(-c2cc(-c3ccc(Cl)c(O)c3)c(-c3ccncc3)[nH]2)cc1.Cl.Cl [SB-684387],9,82,30,0,14,16,0,0,0,20,23,33,10,3,34,36,2,5,0,30
Cc1cccc(Nc2nc(NCCN)ncc2C(N)=O)c1 [GSK1292139],28,16,0,0,22,61,0,60,8,27,96.6,54,0,43,4,23,9,72,0,76
Cc1ccc(-c2ccc3occ(-c4ccc(S(C)=O)cc4)c3c2)nn1 (stereo not shown),0,0,0,0,0,0,0,5,0,0,0,0,0,0,0,0,0,0,13,0
Cc1ccc(NC(=O)c2cccc(N3CCCCC3)c2)cc1-c1ccc(C(=O)NCC2CC2)cc1 [GSK1917008],54,29,15,4,12,17,11,20,26,0,19,15,0,22,30,10,6,79,0,16
Cc1ccccc1CC(=O)N1CCc2cc(-c3cn(C)c4ncnc(N)c34)ccc21 [GSK2603346],12,28,49,8,0,0,0,6,20,5,0,26,0,1,13,7,1,99.8,0,0
Cl.Cl.NCC(NC(=O)c1cc(-c2cccnc2)c(-c2ccnc3[nH]ccc23)s1)c1ccccc1 (stereo not shown) [GSK1323434],14,54,21,0,0,76,1,8,10,15,0,31,79,44,61,41,0,19,0,11
Cc1cc(-c2c(-c3ccc(F)cc3)ncn2CCCN2CCOCC2)nc(N)n1 [SB-222517],0,0,0,26,8,0,0,0,6,0,57,16,0,5,0,0,20,15,15,0
CN1CCN(Cc2ccc(NC(=O)Nc3ccc(N(C)c4ccnc(Nc5ccc(CS(C)(=O)=O)cc5)n4)cc3)cc2)CC1.Cl [GW827654],29,22,28,0,42,44,66,15,28,61,84,99.9,98.5,92.7,76,88,61,100,20,37
COc1cc(Nc2nccc(N3CCC(NS(=O)(=O)c4ccc(NC(C)=O)cc4)CC3)n2)cc(OC)c1OC [GSK1379825],24,14,11,0,0,74,85,44,17,20,83,96.3,8,44,37,31,0,90,0,0
Cl.Cl.NC(CNC(=O)c1cc(Br)c(-c2ccnc3[nH]ccc23)s1)c1ccccc1 (stereo not shown) [GSK1322949],73,69,18,0,9,90.4,55,11,31,24,0,94.3,96.8,44,37,28,0,38,54,93.7
Cc1ccc(NC(=O)c2ccnc(N3CCCCC3)c2)cc1-c1ccc(C(=O)NCC2CC2)cc1 [GW775610],0,0,0,0,0,0,0,0,51,52,0,90,95.2,42,43,28,8,87,0,0
CC(C)NCC(Cc1ccccc1)NC(=O)c1cc(Br)c(-c2ccnc3[nH]ccc23)s1.Cl.Cl (stereo not shown) [GSK1383281],0,23,30,0,0,15,2,12,3,35,0,71,82,28,12,12,0,50,100,70
COc1ccc(C2=C(Nc3cccc(O)c3)C(=O)NC2=O)cc1 [SB-390766],26,44,0,0,2,60,0,45,7,58,0,13,0,21,16,1,2,14,0,0
Fc1cc(Cl)ccc1Nc1ccnc2cc(-c3ccc(CN4CCOCC4)o3)ccc12 [GW560109],43,37,0,5,0,33,27,31,1,0,0,35,0,29,23,15,22,100,0,0
CN(c1ccc2c(c1)nc(NCc1ccccc1)n2C)c1ccnc(Nc2ccc(CS(C)(=O)=O)cc2)n1.Cl [GW811603],0,0,0,44,10,0,0,0,0,12,0,60,99.2,65,40,47,80,100,0,0
O=C(Nc1n[nH]c2nc(-c3ccccc3)ccc12)C1CC1 [SB-708999],94,66,37,0,0,24,10,14,4,0,0,17,51,16,6,6,0,8,6,0
